From PubChem BioAssay (NCI)
About 83,000 compounds went through this panel and 20% of them were active in at least one assay; those are over-represented in the sample as a whole.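 Results are percent growth after 48 hours of single-concentration exposure. 100 means growth as in untreated cells, lower positive values show inhibition; negative values down to -100 show cell death.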 A number with no mark means an inactive call. The source made the active and inactive calls. The calls were made as follows: active = growth percent below 10; inactive = the rest.

Tests used:
Assay in all cases: NCI-60 one-dose screen, 48 h (100 = growth as untreated, 0 = no growth, -100 = all killed)
Details in all cases: 10 µM unless noted
HCT-15 colon = test system: HCT-15 colon
HT29 colon = test system: HT29 colon
SNB-75 CNS = test system: SNB-75 CNS
SNB-19 CNS = test system: SNB-19 CNS
U251 CNS = test system: U251 CNS
PC-3 prostate = test system: PC-3 prostate
SK-MEL-5 melanoma = test system: SK-MEL-5 melanoma
UACC-62 melanoma = test system: UACC-62 melanoma
LOX IMVI melanoma = test system: LOX IMVI melanoma
SK-MEL-28 melanoma = test system: SK-MEL-28 melanoma
SK-MEL-2 melanoma = test system: SK-MEL-2 melanoma
EKVX NSCLC = test system: EKVX NSCLC
SN12C renal = test system: SN12C renal
UO-31 renal = test system: UO-31 renal
TK-10 renal = test system: TK-10 renal
ACHN renal = test system: ACHN renal
CAKI-1 renal = test system: CAKI-1 renal
A498 renal = test system: A498 renal
CCRF-CEM leukemia = test system: CCRF-CEM leukemia
MOLT-4 leukemia = test system: MOLT-4 leukemia

Compound | growth (HCT-15 colon) | growth (HT29 colon) | growth (SNB-75 CNS) | growth (SNB-19 CNS) [%] | growth (U251 CNS) | growth (PC-3 prostate) | growth (SK-MEL-5 melanoma) | growth (UACC-62 melanoma) [%] | growth (LOX IMVI melanoma) | growth (SK-MEL-28 melanoma) [%] | growth (SK-MEL-2 melanoma) [%] | growth (EKVX NSCLC) | growth (SN12C renal) [%] | growth (UO-31 renal) | growth (TK-10 renal) | growth (ACHN renal) | growth (CAKI-1 renal) [%] | growth (A498 renal) | growth (CCRF-CEM leukemia) | growth (MOLT-4 leukemia)
S=c1[nH]c2cc(Cl)ccc2o1 | 98.6% | 105% | 111% | 102 | 104% | 88% | 99% | 96.6 | 103% | 114 | 98.6 | 99.3% | 100 | 87.9% | 94.6% | 98.7% | 97.8 | 91.8% | -43.2% (active) | 63.1%
CNC(=O)c1cc(Oc2ccc3nc(NC(=O)Nc4ccc(Cl)c(Cl)c4)sc3c2)ccn1 | 55% | 36.4% | -38.3% (active) | 74.9 | 24% | -24.7% (active) | 72.7% | 75.8 | -91.9% (active) | 41.4 | 80.8 | 8.47% (active) | 57.3 | 39.9% | 66.3% | 70% | 103 | 93.6% | 42.5% | 66.2%
O=c1ccc2nc(C(F)(F)F)nn(-c3ccccc3)c-2c1 | -79.7% (active) | -64.3% (active) | 86.5% | 93.5 | 69.7% | 84.6% | 32.7% | 66.4 | 4.3% (active) | 35.7 | 78.3 | 95.8% | 67.9 | 24% | -98% (active) | -89% (active) | 56 | 80% | -0.269% (active) | -20.5% (active)
CCNCc1ccc(O)c2ncccc12 | 28% | 95.9% | 31.1% | 24.2 | 17.7% | 23.4% | 6.19% (active) | 25 | 31% | 65.6 | 15.4 | 25.1% | 34 | 18.1% | 5.97% (active) | 22.7% | 35.3 | 59.5% | 27.3% | 29%
Cn1cc(-c2ccc3cc(-c4ccc(CC(=O)Nc5cc(C(C)(C)C)on5)cc4)cnc3c2)cn1 | 10.9% | 38.8% | 28.4% | 34.7 | 2.41% (active) | 21.1% | 26.7% | 10.8 | 30.4% | 29.1 | 18.9 | 38.8% | 16.7 | 9.45% (active) | 43.9% | -23% (active) | 12.8 | -4.2% (active) | 3.44% (active) | 4.87% (active)
COc1cc2cc(NCc3ccc(OC(F)F)cc3)nc(C)c2cc1OC | 59.9% | 25.7% | 88.1% | 66.2 | 62.3% | 64.5% | 68.3% | 47 | 27.7% | 72.7 | 79.8 | 75.6% | 62.6 | 38.6% | 54.1% | 69.5% | 51.5 | 30.5% | 68.9% | 63.3%
COc1ccc(NC(=O)c2sc3nc(C)c(C(O)c4ccccc4)cc3c2N)cc1 (stereo not given) | 24.9% | 13.1% | 20.3% | 28.6 | 17.8% | 23.4% | 23.2% | 26.2 | 55.1% | 57 | 46.5 | 40.4% | 36.1 | 43.4% | 52.6% | 45.2% | 42.4 | -1.83% (active) | 7.85% (active) | 12.5%
CCOC(=O)c1cn2ncnc(Oc3ccc(NC(=O)NC4CC4)c(F)c3)c2c1C | 60.4% | 110% | 91.3% | 89.2 | 82.5% | 87.7% | 94.9% | 86.9 | 87.7% | 108 | 114 | 96.3% | 95.1 | 70.6% | 119% | 93.5% | 102 | 54.2% | 90.9% | 104%
